# Values joined by “and” are separate entries in the source; they are usually repeats but may differ in a detail not shown here. Equal entries are not always repeated. Records with an inconclusive call do not appear. For some assays here: Entries with a potency or affinity are not part of this list. Active and inactive are the calls of the source. Unless noted, no cut-off is given here; in the data, nearly all actives have AC50 up to about 26 µM.
# How the values were obtained:
# [1] = restoration of touch response, mutant HTT neurons – whole organism, C. elegans mechanosensory neurons, N-terminal huntingtin (AID 1599); details: C. elegans polyQ-huntingtin mechanosensory neurons, stronger effect = higher value
# [2] = GFP-Q80 aggregate reduction, neuronal-like cells, cell-based, NGF-treated PC12, GFPQ80 (AID 1614); details: PC12 NGF-treated GFP-polyQ80 inclusion reduction;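 note: lower means fewer inclusions and 0 means no inclusions at all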
# [3] = 75Q-TubH aggregate inhibition, S. cerevisiae, yeast (AID 1616); details: S. cerevisiae 75Q-TubH polyglutamine aggregation suppression; stronger effect = higher value
# [4] = test system: Hepatitis C virus NS3 helicase; experiment: blockers of NS3h binding to ssDNA – biochemical, fluorescence polarization, LOPAC1280 library, primary screen (AID 687035; in the data active = inhibition above about 37%); details: Purified HCV NS3 helicase, Cy5-dT15 ssDNA binding fluorescence polarization; stronger effect = higher value; concentration not given here
# [5] = compounds altering Cy5-DNA-NS3h complex signal – biochemical, LOPAC1280, artefact control for HCV NS3 helicase inhibitor project (AID 687037; call rule not given here); details: Cy5-DNA-NS3h complex fluorescence interference counterscreen
# [6] = viability loss in pontine glioma line – cell-based, SU-DIPG-XVII, MIPE5.0, CellTiter-Glo, qHTS, dose response (AID 1347060); details: CellTiter-Glo ATP luminescence
# [7] = viability loss in pontine glioma line – cell-based, SU-DIPG-XIII, MIPE4.0, CellTiter-Glo, qHTS, dose response (AID 1347061; cut-off not given, nearly all actives have AC50 up to about 37 µM;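 note: cells exposed to compound for 48 hours before readout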); details: CellTiter-Glo ATP luminescence
# [8] = viability loss in pontine glioma line – cell-based, JHH-DIPG-1, MIPE4.0, CellTiter-Glo, qHTS, dose response (AID 1347062; cut-off not given, nearly all actives have AC50 up to about 27 µM); details: JHH-DIPG-1 viability, CellTiter-Glo ATP luminescence
# [9] = viability loss in pontine glioma line – cell-based, SU-DIPG-IV, MIPE4.0, CellTiter-Glo, qHTS, dose response (AID 1347063; cut-off not given, nearly all actives have AC50 up to about 30 µM;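 note: compound exposure lasted 48 hours before the viability readout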); details: CellTiter-Glo ATP luminescence
# [10] = growth inhibition of DIPG cells – cell-based, MIPE4.0 library, CellTiter-Glo luminescence, qHTS (AID 1347066; cut-off not given, nearly all actives have AC50 up to about 30 µM;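 note: cells exposed to compound for 48 hours before readout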); details: SU-DIPG-VI viability, CellTiter-Glo ATP luminescence
# [11] = JHH-DIPG-1 glioma cell viability, MIPE5.0 library, CellTiter-Glo luminescence, qHTS (AID 1347067); details: JHH-DIPG-1 glioma viability, CellTiter-Glo ATP luminescence;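 note: cells exposed to compound for 48 hours before readout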
# [12] = growth inhibition of DIPG cells – cell-based, MIPE5.0 library, qHTS (AID 1347068; cut-off not given, nearly all actives have IC50 up to about 30 µM); details: SU-DIPG-XXV viability
# [13] = blockers of cellular phospholipid synthesis – cell-based, LOPAC library, screen 4, primary screen (AID 1347384; call rule not given here); details: animal cells, phospholipid biosynthesis inhibition screen; at 10 µM
# [14] = compounds altering viability of human ES cells (AID 493140; call rule not given here;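 note: cells exposed to compounds for four days before counting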); details: human embryonic stem cell survival screen; stronger effect = higher value
# [15] = viability loss in pontine glioma line – cell-based, SU-DIPG-XXV, MIPE5.0, CellTiter-Glo, qHTS, dose response (AID 1347065); details: CellTiter-Glo ATP luminescence;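 note: cells exposed to compound for 48 hours before ATP readout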
# [16] = growth inhibition, single agents and combos, LFS_MB_1R, cell-based, cisplatin or BGB combos, synergistic combos for chromothripsis tumors (AID 1671452; in the data active = inhibition above about 80%;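 note: cells exposed for 96 hours before readout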); details: LFS_MB_1R medulloblastoma cells, stronger effect = higher value
# [17] = growth inhibition, MDA-MB-436, cell-based, BGB or cisplatin combos, synergistic combos for chromothripsis tumors (AID 1671458; call rule not given here;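 note: cells exposed for 96 hours; 0% = vehicle DMSO and 100% = killing by high DMSO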); details: MDA-MB-436 breast carcinoma growth inhibition, drug combinations, stronger effect = higher value
# [18] = BT084 cell growth, single and combined drugs, ICGC_MB145, cisplatin and BGB IC40 combos (AID 1671461; in the data active = inhibition above about 80%;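 note: cells exposed to drugs for 96 hours; 0% = vehicle DMSO and 100% = high DMSO full killing control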); details: BT084 medulloblastoma cells, drug combinations, stronger effect = higher value
# [19] = RCMB18 cell growth, single agent and combined, cisplatin and BGB IC40 combos (AID 1671462; in the data active = inhibition above about 80%;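 note: cells exposed to compound for four days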); details: RCMB18 medulloblastoma cells, stronger effect = higher value
# [20] = CRL1545 cell growth, single agent and combined, cisplatin and BGB IC20 combos (AID 1671464; in the data active = inhibition above about 80%;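 note: cells exposed to compound for 96 hours before readout; 0% = vehicle DMSO and 100% = high DMSO killing control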); details: CRL1545 osteosarcoma cells, stronger effect = higher value
# [21] = measured here: combination with cisplatin, at 0.5 µM
structure (smiles),measurement,setting,value
O=c1[nH]cnc2[nH]ncc12,rescue above control,[1],2.94
same,inclusion score,[2],2
same,aggregation suppression score,[3],1.87
same,inhibition,[4],-4% (inactive)
same,fluorescence ratio (interference),[5],0.9 (inactive)
same,outcome,[6],inactive
same,outcome,[7],inactive
same,outcome,[8],inactive
same,outcome,[9],inactive
same,outcome,[10],inactive
same,outcome,[11],inactive
same,outcome,[12],inactive
same,outcome,[13],inactive
CCc1cc(C(N)=S)ccn1,rescue above control,[1],-3.77
same,inclusion score,[2],2
same,aggregation suppression score,[3],1.09
same,survival,[14],9.25 (inactive)
same,outcome,[6],inactive
same,outcome,[7],inactive
same,outcome,[8],inactive
same,outcome,[9],inactive
same,outcome,[15],inactive
same,outcome,[10],inactive
same,outcome,[11],inactive
same,outcome,[12],inactive
N[C@@H](Cc1cc(I)c(Oc2cc(I)c(O)c(I)c2)c(I)c1)C(=O)O,outcome,[6],inactive
same,outcome,[7],inactive
same,outcome,[8],inactive
same,outcome,[15],inactive
same,outcome,[11],inactive
same,outcome,[12],inactive
COc1c(N2CCNC(C)C2)c(F)cc2c(=O)c(C(=O)O)cn(C3CC3)c12 (stereo unspecified),outcome,[6],inactive
same,outcome,[7],inactive
same,outcome,[8],inactive
same,outcome,[9],inactive
same,outcome,[15],inactive
same,outcome,[10],inactive
same,outcome,[11],inactive
same,outcome,[12],inactive
same,inhibition,[16]; at 0.5 µM,-13.4% (inactive) and -12.7% (inactive)
same,inhibition,"[16]; measured here: combination with BGB IC40, at 0.05 µM",-24.8% and -10.4%
same,inhibition,[16]; [21],-39.4% and -1.15%
same,inhibition,"[16]; measured here: combination with cisplatin, at 5 µM",-37.1% and -28.2%
same,inhibition,[17]; at 0.5 µM,-1.19% (inactive) and -2.62% (inactive)
same,inhibition,"[17]; measured here: BGB combination, at 0.5 µM",3.75% and -2.36%
same,inhibition,"[17]; measured here: BGB combination, at 5 µM",-2.62% and -0.158%
same,inhibition,"[17]; measured here: cisplatin combination, at 0.5 µM",-6.86% and -4.47%
same,inhibition,"[17]; measured here: cisplatin combination, at 5 µM",-18.4% and -9.12%
same,inhibition,[18]; at 0.5 µM,11.1% (inactive) and -2.29% (inactive)
same,inhibition,"[18]; cisplatin combination, at 0.5 µM",-21.4% and -4.21%
same,inhibition,"[18]; cisplatin combination, at 5 µM",-1.24% and -0.514%
same,inhibition,"[18]; measured here: BGB IC40 combination 0.05 uM, at 0.05 µM",19.1% and 4.51%
same,inhibition,"[18]; single agent, at 5 µM",-3.66% and 0.545%
same,inhibition,[19]; at 0.5 µM,0.35% (inactive) and 3.27% (inactive)
same,inhibition,"[19]; cisplatin combo, at 5 µM",-46.2% and 7.98%
same,inhibition,"[19]; measured here: BGB IC40 combination, at 0.05 µM",-11.6% and -8.34%
same,inhibition,[19]; [21],-15.6% and 6.4%
same,inhibition,"[19]; single agent, at 5 µM",4.79% and -5.12%
same,inhibition,[20]; at 0.5 µM,-17.5% (inactive) and -1.12% (inactive)
same,inhibition,"[20]; measured here: with BGB IC20 combination, at 0.5 µM",-19.9% and -23.9%
same,inhibition,"[20]; measured here: with cisplatin IC20 combination, at 0.5 µM",-18.3% and 8.22%
same,inhibition,"[20]; single agent, at 0.05 µM",-13.6% and 2.79%
same,inhibition,"[20]; single agent, at 5 µM",-53.5% and 15.1%
CN=C(NC#N)NCCSCc1nc[nH]c1C,rescue above control,[1],-9.17
same,inclusion score,[2],2
same,aggregation suppression score,[3],1.05
same,inhibition,[4],0% (inactive)
same,fluorescence ratio (interference),[5],1 (inactive)
same,outcome,[13],inactive
CCCCNc1cc(C(=O)O)cc(S(N)(=O)=O)c1Oc1ccccc1,rescue above control,[1],-11.4
same,inclusion score,[2],2
same,aggregation suppression score,[3],1.32
same,survival,[14],12.6 (inactive)
same,inhibition,[4],-3% (inactive)
same,fluorescence ratio (interference),[5],0.9 (inactive)
same,outcome,[6],inactive
same,outcome,[7],inactive
same,outcome,[8],inactive
same,outcome,[9],inactive
same,outcome,[15],inactive
same,outcome,[10],inactive
same,outcome,[11],inactive
same,outcome,[12],inactive
same,outcome,[13],inactive
CC1=NS(=O)(=O)c2cc(Cl)ccc2N1,survival,[14],11.5 (inactive)
same,inhibition,[4],-1% (inactive)
same,fluorescence ratio (interference),[5],1 (inactive)
same,outcome,[13],inactive
CC(C)Cc1ccc(C(C)C(=O)O)cc1 (stereo unspecified),rescue above control,[1],11.4
same,inclusion score,[2],2
same,aggregation suppression score,[3],-0.00282
same,inhibition,[4],-2% (inactive)
same,fluorescence ratio (interference),[5],1 (inactive)
same,outcome,[6],inactive
same,outcome,[7],inactive
same,outcome,[8],inactive
same,outcome,[9],inactive
same,outcome,[15],inactive
same,outcome,[10],inactive
same,outcome,[12],inactive
same,outcome,[13],inactive
